Bioassay records deposited in PubChem by several laboratories.
TMEM16A act: activates or potentiates the mouse TMEM16A chloride channel; Q8BHY3; B-score at 10 µM; 0.3% of 340,000 active; HEK293 TMEM16A/YFP-H148Q/I152L, iodide quench fluorescence; hits give low values; AID 623877;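 active = fluorescence-ratio B-score plate-corrected deviation score at least 3 library SD below zero, with starting fluorescence score within 5 deviations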;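 note: channel opened by trigger with iodide after compound preincubation; score built on the fluorescence ratio of max minus min over baseline; more negative score means more quench and so TMEM16A activation or potentiation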
DNA FID counter: counter-screen for HCV NS3 helicase inhibitors: DNA intercalator displacement | inhibition, % at 7.9 µM | AID 1845 | 0.17% of 290,000 active | DNA fluorescent intercalator displacement, fluorescence; in the data active = inhibition above about 37%;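 note: higher means more ethidium bromide displaced from hairpin DNA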
ANO1 block: blocks the mouse calcium-activated chloride channel TMEM16A; normalized B-score (activity score, 25-100; higher = stronger inhibition) at 10 µM; Q8BHY3; HEK293 TMEM16A/YFP iodide influx fluorescence, ionomycin; 1.2% of 310,000 active;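 active = ratio plate-corrected score three or more library SD toward inhibition, starting fluorescence score within five deviations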;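 note: score derived from kinetic fluorescence span divided by baseline fluorescence per well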
PREPL inh: inhibits the human prolyl oligopeptidase-like enzyme; Q4J6C6; AID 2751; 0.68% of 320,000 active; recombinant PREPL, fluorescence polarization activity-based probe; inhibition, % at 5.96 µM; in the data active = inhibition above about 43%
PP5 primary: inhibitors of human protein phosphatase 5 (PP5); inhibition, % at 6.7 µM; purified PP5c, OMFP substrate fluorescence; 0.18% of 320,000 active; P53041;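 active = inhibition above the campaign's mean inhibition across all tested compounds plus 3 SD, cut at about 9.5% in these data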
PP1 counter: blocks human PP1-alpha phosphatase, a PP5 counter-screen; P62136; purified PP1alpha, OMFP fluorescence; inhibition, % at 6.7 µM; 0.9% of 320,000 active; AID 2235;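 active = inhibition above the mean inhibition of all tested compounds plus 3 SD, computed separately for each screening campaign, cut at about 15% in these data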
Target sequence (P62136 whole entry, looked up): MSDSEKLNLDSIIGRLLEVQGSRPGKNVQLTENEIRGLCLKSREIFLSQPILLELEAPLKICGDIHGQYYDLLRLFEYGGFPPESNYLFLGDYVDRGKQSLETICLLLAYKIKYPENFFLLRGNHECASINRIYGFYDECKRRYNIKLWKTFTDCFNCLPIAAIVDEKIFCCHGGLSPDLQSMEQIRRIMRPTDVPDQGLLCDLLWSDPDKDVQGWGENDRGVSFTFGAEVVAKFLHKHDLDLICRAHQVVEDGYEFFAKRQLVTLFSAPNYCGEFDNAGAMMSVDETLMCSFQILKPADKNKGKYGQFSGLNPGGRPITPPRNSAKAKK
Large screens that a line does not name were inactive. This is a sample that favours compounds with a hit; in the whole collection about 2.7% have one here.

CN(C)CCN(Cc1ccco1)C(=O)c1oc2ccccc2c1NC(=O)COc1ccccc1	DNA FID counter 38.1
Cc1ccc(O)c(-c2cc(C(=O)Nc3ccc(S(=O)(=O)N4CC(C)OC(C)C4)cc3)[nH]n2)c1 (stereo unspecified)	none
O=C(C[n+]1cc(-c2ccccc2)n2c1CCC2)Nc1nc(-c2ccccc2)cs1	DNA FID counter 38
N#C/C(=N/Nc1ccc(OC(F)(F)F)cc1)C(N)=S	ANO1 block 100
COc1c(N2CCN(C(=S)Nc3ccccc3)C(C)C2)c(F)cc2c(=O)c(C(=O)O)cn(C3CC3)c12 (stereo unspecified)	none (no result: TMEM16A act, ANO1 block, PREPL inh, PP5 primary, PP1 counter)
O=C(Cc1ccc(Cl)cc1Cl)Nc1ccncc1Cl	ANO1 block 25
Cc1cccc(C)c1OCC(=O)Nc1cccc(NC(=O)c2ccco2)c1	ANO1 block 100
CC(c1ccccc1)N1C(=O)/C(=C/c2ccncc2)SC1=S (stereo unspecified)	PP1 counter 17
CC1CCCC(NC(=O)c2ccc(F)c(S(=O)(=O)N3CCOCC3)c2)C1C (stereo unspecified)	none (no result: DNA FID counter)
CCCCCc1ccc(OCCC[n+]2ccccc2)c(CCCCC)c1	DNA FID counter 45
CCCCN(CC)CCCNC(=O)c1cn(CC)c2ccc(S(=O)(=O)N3CCc4ccccc4C3)cc2c1=O	DNA FID counter 41
Nc1nc(SCC(=O)Nc2ccc(C(F)(F)F)cc2)[nH]c(=O)c1NC(=O)c1ccc(F)c(F)c1	none
O=C(OCc1ccccc1)/C(=C/c1cccc(Br)c1)NC(=O)c1ccco1	none
CC12CCC(c3c(C(=O)O)nn(-c4ccccc4)c31)C2(C)C (stereo unspecified)	PP1 counter 16.6
Nc1ncnc(Nc2ccccc2Oc2ccccc2)n1	none (no result: DNA FID counter, ANO1 block, PREPL inh, PP5 primary, PP1 counter)
CCOc1cc(/C=C(\C#N)C(=O)Nc2cccc(C(=O)O)c2)cc(Br)c1OC(=O)c1ccc(OC)cc1	ANO1 block 100, PP1 counter 17.4
C=CCOc1cccc(C2C(C(=O)c3ccc(C)o3)=C(O)C(=O)N2Cc2ccncc2)c1 (stereo unspecified)	none
Oc1ccc(Cl)cc1Cc1cc(Cl)ccc1O	ANO1 block 100
CN1CCN(CC(=O)Nc2cc(N(C)C)nc3ccccc23)CC1	DNA FID counter 73.4
NS(=O)(=O)c1ccc(NC=C2C(=O)OC3(CCCCC3)OC2=O)cc1	none
NC(=O)c1ccsc1NC(=O)CSc1nnc(Nc2ccccc2)s1	none
OCCN1CCN(C2Cc3cc(Cl)ccc3Sc3ccc(Cl)cc32)CC1 (stereo unspecified) (tested in a mixture with another compound)	PP1 counter 15.3
COc1cc(/C=C(/C#N)c2nc3ccccc3[nH]2)ccc1OC(=O)c1ccco1	TMEM16A act -4.83, PREPL inh 83.2
CN(C(=O)COC(=O)Cc1c(F)cccc1Cl)c1c(N)n(Cc2ccccc2)c(=O)[nH]c1=O	none (no result: DNA FID counter, ANO1 block)
CC(C)CNS(=O)(=O)c1ccc(CCC(=O)N2CCN(Cc3ccc4c(c3)OCO4)CC2)cc1	ANO1 block 100
Cc1sc2ncnc(NCC(O)c3ccccc3)c2c1C (stereo unspecified)	none
Cc1ccc(-n2nc3c(c2NC(=O)/C=C\c2ccc4c(c2)OCO4)CSC3)c(C)c1	none
CN(C)c1ccc(P(=O)(OCc2ccccc2)C(O)c2ccccc2F)cc1 (stereo unspecified)	none
O=C(NCc1ccccn1)c1cccc(NS(=O)(=O)c2ccccc2F)c1	none
O=[N+]([O-])c1ccc(-c2nn(-c3ccccc3)cc2/C=N/n2c(-c3ccncc3)n[nH]c2=S)cc1	ANO1 block 25
C=CCOCC(O)CS(=O)(=O)Cc1ccc(Cl)cc1 (stereo unspecified)	none
CCN(CC)S(=O)(=O)c1cccc(-c2nnc(-c3ccc(C)cc3)o2)c1	none
Cc1ccc(NC(=O)COc2ccccc2)cc1S(=O)(=O)N1CCCCCC1	ANO1 block 25 (no result: DNA FID counter)
Fc1ccc(Nc2ccnc(Nc3ccc(F)cc3)n2)cc1	DNA FID counter 39
COc1ccc(C(=O)NC(=S)NNC(=O)c2ccc(C)cc2)cc1	none (no result: DNA FID counter)
NC(=O)CC(NC(=O)c1ccc(Br)cc1)c1ccc(N2CCN(c3ccccc3)CC2)c([N+](=O)[O-])c1 (stereo unspecified)	PP1 counter 15.2
Cc1ccc(C(=O)OCC(=O)NC2CCCCC2)cc1S(=O)(=O)N1CCCCC1	none (no result: DNA FID counter, ANO1 block)
CC(=O)Nc1ccc(C(=O)Nc2nc(-c3ccccn3)cs2)cc1	none
Cc1c(-c2ccc(F)cc2)[n+](=O)c2c(n1[O-])CCCCC2	TMEM16A act -6.9
Cc1ccc(S(=O)(=O)Nc2cccc(-c3ccc(N4CCCCCC4)nn3)c2)cc1C	PP1 counter 17.1
CC(CCc1ccc(O)cc1)NCc1ccc(Br)cc1 (stereo unspecified)	none
CN(CCC#N)C(=O)COC(=O)c1cc(Cl)cc(Cl)c1N	none
CCN(CC)C(=O)C1c2ccccc2Oc2ccccc21	PREPL inh 54
Nc1ccc(OCCCc2c(N)nc(N)nc2N)cc1	PREPL inh 52.0
CC1=C(c2ccccc2)C(O)(c2ccccc2)C(C)C1=O (stereo unspecified)	none (no result: DNA FID counter, ANO1 block, PREPL inh, PP5 primary, PP1 counter)
COc1ccc(/C=C(/CC(=O)NCc2ccc(Cl)cc2)c2nc3ccccc3s2)cc1	PP1 counter 15
COC/C=C/C1=CC2=CC(=O)C(C)(OC(=O)c3cnc4ccccc4n3)C(=O)C2=CN1CCc1c[nH]c2ccccc12 (stereo unspecified)	PP1 counter 17.2 (no result: TMEM16A act, DNA FID counter)
CCCCc1ccc(NC=C2C(=O)OC3(CCCCC3)OC2=O)cc1	TMEM16A act -19
CCOC(=O)Cc1c(C)nc(Cc2ccc(OC(C)C)cc2)[nH]c1=O	none
COc1cccc(-c2csc(N3CCN(CC(=O)Nc4ccc5c(c4)OCO5)CC3)n2)c1	PREPL inh 55
CCCN(Cc1nnc(-c2cccs2)o1)C(=O)CN1C(=O)NC2(CCCCC2)C1=O	none (no result: DNA FID counter, ANO1 block, PREPL inh, PP5 primary, PP1 counter)
c1ccc(OCc2nn3c(-c4ccco4)nnc3s2)cc1	PP1 counter 16
CCc1cc2c(cc3c(=O)n(CC(=O)N4CCN(C)CC4)ncn32)s1	none
CC(C)N(Cc1ccccc1)C(=O)CC(=O)N(Cc1ccccc1)C(C)C	none
OC(CN1c2ccccc2Sc2ccccc21)Cn1nnc2ccccc21 (stereo unspecified)	ANO1 block 100
COc1ccc(-c2cc(C(=O)N3CCN(c4ccccc4F)CC3)c3ccccc3n2)c(OC)c1	none
CCOC(=O)c1c(NC(=O)CSc2nnnn2-c2ccccc2)sc2c1CC(C)(C)NC2(C)C	DNA FID counter 41
NS(=O)(=O)c1ccc(CCNCc2cc(Br)ccc2OCc2ccccc2)cc1	ANO1 block 100
NC(N)=NS(=O)(=O)c1ccc(NC(=S)NC(=O)c2sc3ccccc3c2Cl)cc1	PP1 counter 16
